Hits are enriched below; roughly 3.5% of the tested compounds scored in any of these assays.
FBW7 activator: activators of human E3 ligase FBW7. AID 1259310. Q969H0. AlphaScreen FBW7–phospho-cyclin E peptide binding, activator screen. normalized activity (activation), % at 26.1 µM. 650,000 compounds, 0.13% hits; in the data active = normalized activity above about 1.9%;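 also: purified mutant Fbw7 with reduced substrate affinity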
Target sequence (Q969H0 whole entry, looked up): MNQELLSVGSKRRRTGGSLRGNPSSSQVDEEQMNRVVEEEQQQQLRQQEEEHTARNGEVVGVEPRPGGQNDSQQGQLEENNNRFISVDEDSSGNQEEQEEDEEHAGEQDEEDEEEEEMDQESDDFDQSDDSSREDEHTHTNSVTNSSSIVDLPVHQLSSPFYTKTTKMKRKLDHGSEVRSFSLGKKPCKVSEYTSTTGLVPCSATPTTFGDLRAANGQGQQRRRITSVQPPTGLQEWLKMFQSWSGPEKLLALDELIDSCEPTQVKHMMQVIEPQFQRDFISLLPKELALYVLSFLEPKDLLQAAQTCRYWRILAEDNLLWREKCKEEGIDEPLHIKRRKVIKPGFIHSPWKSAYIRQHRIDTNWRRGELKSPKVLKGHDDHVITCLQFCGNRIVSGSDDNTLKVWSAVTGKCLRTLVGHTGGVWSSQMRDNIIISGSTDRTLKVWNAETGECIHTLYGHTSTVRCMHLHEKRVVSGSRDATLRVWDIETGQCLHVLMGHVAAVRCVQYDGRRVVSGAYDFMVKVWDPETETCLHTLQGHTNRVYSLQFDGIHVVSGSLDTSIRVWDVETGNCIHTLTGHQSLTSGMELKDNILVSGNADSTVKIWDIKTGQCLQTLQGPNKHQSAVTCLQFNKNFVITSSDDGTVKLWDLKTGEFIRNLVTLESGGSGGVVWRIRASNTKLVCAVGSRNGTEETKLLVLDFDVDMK
MITF inh: human MITF inhibition, primary screen | 650,000 compounds, 0.91% hits | AID 1259374 | inhibition, % at 2.6 µM | AlphaScreen MITF homodimerization, bead proximity signal | O75030; in the data active = inhibition above about 50%;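 also: 0% = vehicle wells with protein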
TEAD-YAP inh: TEAD-YAP interaction inhibition. HEK-TIYL cells, TEAD-Gal4/YAP UAS-luciferase luminescence. inhibition, % at 9.12 µM. 640,000 compounds, 1.4% hits; in the data active = inhibition above about 32%;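 also: 0% = median of test compound wells and 100% = reference inhibitor wells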
GPR151 activ: activators of human GPR151; AID 1508602; Q8TDV0; PathHunter beta-arrestin GPR151 cells, luminescence; 650,000 compounds, 1% hits; activation, % at 11.2 µM; in the data active = activation above about 4.9%;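 also: 0% = median of compound wells and 100% = cells with positive control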
An asterisk follows results filed as active; ! = not confirmed by another sample.

SMILES	FBW7 activator	MITF inh	TEAD-YAP inh	GPR151 activ
CCc1sc(C(=O)NCCCN2CCCC2=O)cc1Br	0.9	22.6	1.3	0.9
Cc1sc2nc(SCC(=O)Nc3ccccc3N3CCOCC3)nc(N)c2c1C	-0.1	1.5	43.1*	-1.1
O=[N+]([O-])c1cc(Br)c2c(c1)C1C=CCC1C(c1ccccc1)N2 (stereo not given)	-0.2	-2.1	-9.7	0.9
COc1ccc(-c2cc(NCCc3ccc(O)cc3)ncn2)cn1	0.0	-7.6	-13.3	2.0
CCOC(=O)c1sc2ncn(CC(=O)NCCC3=CCCCC3)c(=O)c2c1C	2.2*	-13.3	-4.0	1.7
COc1ccc(S(=O)(=O)Oc2cc(C)cc(C)c2CN2CCOCC2)cc1	0.2	-11.2	37.3*	-0.4
COc1ccccc1-c1c2cc(O)c(=O)cc-2oc2cc(O)c(O)cc12	-0.3	104.0*	7.7	-0.9
CCOc1ccc(NC(=O)CSc2nc3ccccc3c(=O)n2CCC(=O)NCCc2ccc(OC)c(OC)c2)cc1	0.1	-0.5	4.5	0.2
COc1ccc(C)cc1S(=O)(=O)N1CCc2ccccc21	0.2	6.7	3.9	1.1
CCCn1c(=O)c(C(=O)Nc2nnc(CC)s2)c(O)c2ccccc21	-0.1	-9.3	4.7	-0.7
O=C(CCc1ccccc1)c1ccc2c(c1)OCCCO2	0.1	0.2	-61.8	0.7
COc1ccc(CN2CCN(Cc3cccc(C)c3)CC2)c(OC)c1OC	-0.1	33.4	1.8	1.0
O=[N+]([O-])c1ccc(Sc2nnnn2-c2ccccc2)c(Cl)c1	-0.4	20.7	34.4*	0.3
O=C(COc1ccccc1Br)Nc1nccs1	-0.1	12.8	75.0*	-8.8
CCNC(=O)CCCc1nc(-c2ccccc2Cl)no1	-0.1	3.5	35.5*	-0.6
CCCn1c2c(c(O)c(C(=O)Nc3ccncc3)c1=O)CCCC2	0.1	4.2	2.3	-0.5
Fc1ccc2c(c1)nc(NCc1ccccc1)c1nccn12	0.4	12.9	-8.7	-2.6
O=c1[nH]c(=S)n(Cc2ccco2)c(O)c1/C=C1\C=CC=N1	-1.4	100.9*	-2.9	0.8
Cc1ccc(N(CCCN2C(=O)c3cccc4cccc(c34)C2=O)C(=O)C23CC4CC(CC(C4)C2)C3)c(C)c1	-0.1	-2.0	1.8	1.0
CCOC(=O)c1ccc(N2C(=O)C3C(c4cccc(Cl)c4Cl)OC4(C(=O)c5ccccc5C4=O)C3C2=O)cc1 (stereo not given)	0.1	-1.9	-0.7	0.0
OC1CCC(Nc2ccc3ncc(-c4ccc5ccccc5c4)n3n2)CC1 (stereo not given)	-0.3	-14.8	-0.2	0.7
COC(=O)C1=C(C)NC(C)=C(C#N)C1c1cccs1 (stereo not given)	0.0	-12.2	34.6*!	-1.1
COc1cc(CN2CCc3nnc(CCc4ccccc4)n3CC2)cc(OC)c1O	0.0	12.3	1.7	0.7
N#C/C(=C/c1ccoc1-c1ccc([N+](=O)[O-])cc1)C(N)=S	0.1	30.0	7.1	0.1
COc1ccc(C(=O)c2oc3ccc(N)cc3c2C)cc1	0.5	-5.2	51.8*	1.5
SMILES	FBW7 activator	MITF inh	TEAD-YAP inh	GPR151 activ
Cc1cc2c(cc1C)CN(c1cccc(C(=O)O)c1)C2	-0.1	8.8	34.3*	-0.6
C[C@H]1O[C@@H](O[C@H]2[C@@H](O)C[C@H](O[C@H]3[C@@H](O)C[C@H](O[C@H]4CC[C@]5(C)C6CC[C@]7(C)[C@@H](C8=CC(=O)OC8)CC[C@]7(O)C6CC[C@@H]5C4)O[C@@H]3C)O[C@@H]2C)C[C@H](O)[C@@H]1O (stereo not given in full)	0.3	24.0	99.5*	4.3
CCOc1cc(C2NC(C(=O)O)CS2)cc([N+](=O)[O-])c1O (stereo not given)	0.0	-3.9	0.7	-0.1
O=C(c1ccccc1)N1CCC(N2CCCCCC2)CC1	0.0	20.2	9.9	-0.6
Cc1ccc(-c2c3c(nc4sc(C(N)=O)c(N)c24)CCCC3)o1	-0.2	55.3*	5.8	-0.2
NC(=O)c1sc2nc3c(c(-c4ccco4)c2c1N)CCC3	-0.2	-4.8	43.7*	1.5
CCC(=O)Oc1ccc2c(c1)O/C(=C\c1cccc(OC)c1)C2=O	0.0	-4.7	87.0*	-0.9
Cc1ccc(N=c2c([N+](=O)[O-])nn(-c3ccc4c(c3)OCCO4)n2O)c(Cl)c1	-0.1	-3.9	46.9*	1.2
O=C(Nc1ccc(Cl)c(Cl)c1)c1ccc(F)c(S(=O)(=O)N2CCN(C3CCCCC3)CC2)c1	0.1	-5.5	4.3	-0.6
NC(=O)COc1ccc(S(=O)(=O)N2CCCC2)cc1	0.0	-1.4	7.6	-0.2
Cc1ccc2ccc(C(Nc3ccccn3)c3ccccn3)c(O)c2n1 (stereo not given)	-0.2	6.3	39.0*	-0.3
Oc1c(C(Nc2ncccn2)c2ccc(F)cc2)ccc2cccnc12 (stereo not given)	0.0	14.9	0.6	2.1
CCOC(=O)C1CCN(C(=S)Nc2cc(C)c(Cl)cc2OC)CC1	0.3	22.4	-4.2	-2.3
O=C1c2cccc([N+](=O)[O-])c2C(=O)N1c1ccc(Oc2cccc3ccccc23)cc1	-0.1	5.8	73.7*	1.1
COCCNC(=O)c1cc2c(=O)n3cccc(C)c3nc2n1C	0.0	9.3	7.3	1.1
COc1cc(C2C=C(c3cccs3)Nc3ncnn32)cc(OC)c1OC (stereo not given)	-0.1	17.6	65.2*	-1.3
COc1ccc2cc3c(N)nn(C(=O)c4ccccc4C)c3nc2c1	-0.1	-1.5	44.5*	0.1
O=C(O)c1cc(Br)cc2c1N[C@@H](c1ccc(F)cc1)[C@H]1CC=C[C@@H]21	-0.4	78.5*	-3.4	-1.2
COc1ccc(CCn2cnc3sc4c(c3c2=N)CCCC4)cc1OC	-0.3	-6.2	39.3*	1.2
O=C(N/N=C/c1cccnc1)c1cc(Br)ccc1OCc1ccccc1	0.0	23.3	32.8*	-1.5
CCC(C)C1NC(=O)C(CCNCS(=O)(=O)O)NC(=O)C(NC(=O)C(CCNCS(=O)(=O)O)NC(=O)C(NC(=O)C(CCNCS(=O)(=O)O)NC(=O)CCCCC(C)C)C(C)O)CCNC(=O)C(C(C)O)NC(=O)C(CCNCS(=O)(=O)O)NC(=O)C(CCNCS(=O)(=O)O)NC(=O)C(C(C)CC)NC1=O (stereo not given)	-0.1	1.8	4.8	-0.7
COc1ccc(CN2CCN(C3CCCC(C)C3)CC2)c(OC)c1 (stereo not given)	0.1	32.6	6.4	0.5
Oc1cc(O)c2c(c1)O[C@H](c1ccc(O)c(O)c1)[C@@H](O)C2	-0.2	57.0*!	-7.4	-0.3
Cc1ccc(S(=O)(=O)N2CCCCC2CCNC(=O)C(=O)NCc2ccco2)cc1 (stereo not given)	0.4	-3.6	41.5*	-1.2
O=C(CSCc1c(Cl)cccc1Cl)N1CCOCC1	0.0	-8.9	-9.1	-0.9
CCOC(=O)c1c(-c2ccccc2)oc2ccc(OC(=O)c3cccs3)cc12	-0.2	2.1	-6.7	2.7
CCN(Cc1ccccc1)S(=O)(=O)c1cc(C(=O)Nc2ccc(Oc3ccccc3)cc2)ccc1F	0.0	2.1	65.8*	0.6
Cc1cc(N2CCN(Cc3ccccc3)CC2)nc(-n2cc([N+](=O)[O-])cn2)n1	-0.2	5.1	-6.5	4.2
Cc1nc(NCCC2=CCCCC2)c2cc(C)sc2n1	0.0	-0.7	40.8*	-0.4
COc1ccccc1CNc1nc2ccccc2n1CCN1CCOCC1	0.1	-11.7	-25.8	0.9
